Results from article PMC5540273 (PLoS ONE, 2017).
Values joined by “and” are separate entries in the source; they are usually repeats but may differ in a detail not shown here. Equal entries are not always repeated. Where two headings read alike, the source gives them in different places.

Key:
LTK = settings: concentration: 1 μM, replicates: in singlicate, n = 1
LYN = settings: concentration: 1 μM, replicates: in singlicate; n = 1
LZK = test system: T1, LZK; settings: concentration: 1 μM, replicates: in singlicate, n = 1
T1 construct: gene MAP3K13

MAK = settings: concentration: 1 μM, replicates: in singlicate, n = 1
MAP3K15 = settings: concentration: 1 μM, replicates: in singlicate; n = 1
MAP3K1 = settings: concentration: 1 μM, replicates: in singlicate, n = 1
MAP3K2 = settings: concentration: 1 μM, replicates: in singlicate, n = 1
MAP3K3 = settings: concentration: 1 μM, replicates: in singlicate; n = 1
MAP3K4 = settings: concentration: 1 μM, replicates: in singlicate, n = 1
MAP4K2 = settings: concentration: 1 μM, replicates: in singlicate; n = 1
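Note: KINOMEscan kinase panel screen.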

SMILES | %Inh (LTK) [%] | %Inh (LYN) [%] | %Inh (LZK) [%] | %Inh (MAK) [%] | %Inh (MAP3K15) [%] | %Inh (MAP3K1) [%] | %Inh (MAP3K2) [%] | %Inh (MAP3K3) [%] | %Inh (MAP3K4) [%] | %Inh (MAP4K2) [%] | %Inh (LTK; 1 µM) | %Inh (LZK; 1 µM) | %Inh (MAK; 1 µM) | %Inh (MAP3K1; 1 µM) | %Inh (MAP3K2; 1 µM) | %Inh (MAP3K4; 1 µM)
[2H]C([2H])(c1cccc(C(F)(F)F)c1C)n1ccn2c(=O)nc(N3CCOCC3)cc12 [GSK2336394] | 19 | 0 | 0 | 17 | 0 | 0 | 5 | 0 | 25 | 0 |  |  |  |  |  | 
Cl.Oc1cccc(Nc2ccnc3cc(-c4ccncc4)ccc23)c1 [GW494601] | 69 | 86 | 36 | 61 | 0 | 1 | 76 | 70 | 0 | 88 |  |  |  |  |  | 
COc1ccc(Nc2nccc(N3CCC(NC(=O)Nc4cc(C)ccc4C)C3)n2)cc1 (stereo not shown) [GSK1379741] | 7 | 73 | 0 | 28 | 0 | 11 | 5 | 0 | 23 | 0 |  |  |  |  |  | 
Cc1nnc(-c2ccc3ncc(-c4ccc(S(C)=O)cc4)n3c2)o1 (stereo not shown) | 0 | 18 | 11 | 0 | 19 | 4 | 8 | 5 | 0 | 0 |  |  |  |  |  | 
Cc1ccc(NC(=O)c2ccnc(N3CCN(C)CC3)c2)cc1-c1ccc(C(=O)NCC2CC2)cc1 [GW775604] | 0 | 0 | 0 | 0 | 0 | 0 | 0 | 0 | 0 | 0 |  |  |  |  |  | 
C[C@@H](Oc1cc(-n2cnc3ccc(NC(=O)NC(C)(C)C)cc32)sc1C(N)=O)c1ccccc1Cl [GSK346294] | 13 | 4 | 37 | 0 | 0 | 35 | 0 | 0 | 0 | 0 |  |  |  |  |  | 
CC(C)(CN)c1nc(-c2ccc(Cl)c(O)c2)c(-c2ccncc2)[nH]1.O=C(O)C(F)(F)F [SB-477794] |  | 91.1 |  |  | 0 |  |  | 0 |  | 0 | 18% and 30% | 49% and 47% | 41% and 0% | 22% and 7% | 43% and 35% | 0% and 13%
COC(=O)Nc1nc2cc(Oc3ccc(NC(=O)Nc4cc(F)ccc4F)cc3)ccc2[nH]1.Cl [GW701424] | 0 | 19 | 37 | 18 | 0 | 0 | 2 | 0 | 0 | 0 |  |  |  |  |  | 
NS(=O)(=O)c1cccc(-c2ccc3nccc(-c4cccc(S(N)(=O)=O)c4)c3c2)c1 [GW867253] | 0 | 0 | 1 | 0 | 0 | 8 | 15 | 0 | 12 | 9 |  |  |  |  |  | 
Nc1nc(-c2ccc3c(N)n[nH]c3c2)cc(N2CCCC2)n1 [GSK2227430] | 0 | 0 | 0 | 27 | 0 | 0 | 0 | 0 | 0 | 0 |  |  |  |  |  | 
CN(C1=C(c2ccccc2)C(=O)NC1=O)c1ccccc1 [SB-334860] | 6 | 0 | 0 | 20 | 0 | 9 | 2 | 0 | 10 | 0 |  |  |  |  |  | 
COCCNC(=O)c1ccc(-c2cc(C(=O)NC3CC3)cc(F)c2C)cc1 [GW868318] | 15 | 14 | 5 | 36 | 24 | 35 | 33 | 28 | 30 | 20 |  |  |  |  |  | 
O=C(NOCC1CC1)c1ccc(F)c(F)c1Nc1ccc(I)cc1Cl | 0 | 0 | 0 | 0 | 0 | 0 | 0 | 0 | 0 | 0 |  |  |  |  |  | 
NCC(NC(=O)c1cc(-c2cn[nH]c2)c(-c2ccnc3[nH]ccc23)s1)c1ccccc1.O=C(O)C(F)(F)F.O=C(O)C(F)(F)F (stereo not shown) [GSK1325775] | 0 | 0 | 0 | 16 | 21 | 12 | 8 | 0 | 20 | 84 |  |  |  |  |  | 
O=C1NC(=O)C(N2CCc3ccccc32)=C1c1cccc(Cl)c1 [SB-408010] | 5 | 7 | 12 | 37 | 1 | 26 | 0 | 22 | 9 | 0 |  |  |  |  |  | 
O=c1cc(N2CCOCC2)nc2n(Cc3cccc(C(F)(F)F)c3)ccn12 [GSK2297543] | 16 | 0 | 0 | 31 | 0 | 5 | 10 | 0 | 13 | 0 |  |  |  |  |  | 
